Among the data in PubChem BioAssay are z-score values, retold here.

The nature of assay [1]: compound effects on lung adenocarcinoma cell viability – A549, calcein-AM fluorescence, 48 h, basal, profiling panel (AID 1162). Particulars: higher = more signal.
Assay [2] is described as follows: compound effects on differentiated 3T3-L1 adipocyte viability – cell-based, 3T3-L1 adipocytes, calcein-AM fluorescence, 48 h, basal, profiling panel (AID 1163). Conditions: 3T3-L1 adipocytes viability, higher = more signal.
Assay [3] is described as follows: compound effects on hepatocellular carcinoma cell viability – HepG2, calcein-AM fluorescence, 48 h, basal, profiling panel (AID 1164). Particulars: higher = more signal.
Assay [4] in a line: compound effects on multiple myeloma cell viability – MM1S, calcein-AM fluorescence, 48 h, basal, profiling panel (AID 1165). Conditions: higher = more signal.
The nature of assay [5]: calcein-AM signal in unstimulated myeloma cells – cell-based, calcein-AM fluorescence, 48 h, PK04 Diversity Set, profiling panel (AID 1166).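 Also: cells grown under basal conditions without added stimulus.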 Conditions: RPMI8226 myeloma viability, higher = more signal.
Assay [6] can be described thus: JC-1 mitochondrial signal, unstimulated HepG2 cells – cell-based, JC-1 fluorescence, 24 h, 100 nL compound, profiling panel (AID 1167). Particulars: HepG2 mitochondrial potential, higher = more signal.
The nature of assay [7]: JC-1 mitochondrial signal, unstimulated adipocytes – cell-based, JC-1 fluorescence, 3T3-L1 adipocytes, 24 h, 100 nL compound, profiling panel (AID 1168). Conditions: JC-1 mitochondrial fluorescence, higher = more signal, called active from +8 up or from −8 down.
Assay [8] is described as follows: JC-1 mitochondrial signal, unstimulated myeloma cells – cell-based, JC-1 fluorescence, RPMI8226, 24 h, 100 nL compound, profiling panel (AID 1169). Conditions: JC-1 mitochondrial potential fluorescence, higher = more signal.
Assay [9] is described as follows: JC-1 mitochondrial signal, unstimulated MM1S myeloma – cell-based, JC-1 fluorescence, 24 h, 100 nL compound, profiling panel (AID 1170). Particulars: MM1S mitochondrial potential, higher = more signal.
Assay [10] is described as follows: resazurin metabolic signal in A549 cells – cell-based, resazurin fluorescence, 24 h, PK04 Diversity Set, profiling panel (AID 1171). Particulars: A549 viability, higher = more signal, called active from +8 up or from −8 down.

Calls of active or inactive are those of the source.
Also: test concentration not given here.

Regarding `COc1cccc(C)c1NC(=O)O[C@H]1[C@H](OC(=O)Nc2ccccc2)[C@@H](OC(=O)Nc2ccccc2)[C@@H](OC)O[C@@H]1CO`, the z-score in [1] is -1.86; in assay [2], 0.861; in [3] it was -1.9; in [4] it was -2.59; in assay [5], -3.26; in assay [6], -0.702. In addition, the z-score in assay [7] is 1.17 (inactive); in assay [8], -1.05; in [9] it was 0.0418; in assay [10] it was -3.49 (inactive).

As for `O=C(c1ccccc1)N1Cc2ccccc2C[C@@]2(N=C(c3ccc(OCCCO)cc3)O[C@H]2c2ccccc2)C1=O`, the z-score was -1.12 in assay [1]; 0.862 in [2]; -1.18 in [3]; -3.31 in assay [4]; -4.05 in assay [5]; -1.68 in assay [6]. Besides, the z-score in assay [7] was 0.471 (inactive); in assay [8], -1.25; in [9], -2.14; in assay [10], -2.63 (inactive).

For the compound `CC(C)c1ccc(NN2C(C(O)C3=C[C@H]4C[C@@H](C3)C4(C)C)C=CC3C(=O)N(c4ccccc4)C(=O)C32)cc1` (stereo not given in full), the z-score in assay [1] was 0.0464; in [2], -0.395; in assay [3] it was 0.165; in [4], -1.16; in assay [5] it was -1.04; in [6], -2.56. Besides, the z-score in assay [7] is -0.401 (inactive); in assay [8] it was -0.366; in assay [9] it was 0.758; in assay [10], -0.186 (inactive).

On to `O=C1N(Cc2ccccc2)c2ccccc2C[C@@]12N=C(c1ccc(OCCCO)cc1)O[C@H]2c1ccccc1`, for which the z-score in assay [1] was -1.32; in assay [2], 0.84; in assay [3] it was -1.86; in assay [4] it was -3.33; in assay [5], -4.24; in assay [6], -0.237. Moreover, the z-score in assay [7] was -0.0792 (inactive); in assay [8], -1.29; in assay [9], 0.811; in assay [10], -1.63 (inactive).

Consider `COc1ccc(C(=O)Nc2ccc(CN3C(=O)[C@]4(O[C@H](CC(=O)N(CCO)Cc5ccccc5)[C@@H]([Si](C)(C)c5ccc(OC)cc5)[C@@H]4C)c4ccccc43)cc2)cc1`, for which the z-score is -0.937 in assay [1]; 1.19 in assay [2]; -1.52 in assay [3]; -1.92 in assay [4]; -2.73 in assay [5]; 0.353 in [6]. For the same compound, the z-score in assay [7] was 0.324 (inactive); in assay [8], -1.02; in assay [9], -0.692; in assay [10], -2.04 (inactive).

For the compound `COC(=O)C(CC#Cc1ccc2c(c1)[C@]1(C(=O)N2)[C@H](C(=O)NC[C@H](O)c2ccccc2)[C@H]2C(=O)O[C@H](c3ccccc3)[C@H](c3ccccc3)N2[C@@H]1c1ccc(O)cc1)C(=O)OC`, the z-score was -0.244 in [1]; -1.56 in assay [2]; -0.0776 in assay [3]; -1.46 in [4]; -1.97 in assay [5]; -2.14 in assay [6]. The z-score in assay [7] was -1.75 (inactive); in assay [8], -0.933; in [9] it was -0.492; in [10], 0.489 (inactive).

Regarding `C=CCNC(=O)[C@@H]1[C@H]2C(=O)O[C@H](c3ccccc3)[C@H](c3ccccc3)N2[C@H](c2ccc(O)cc2)[C@@]12C(=O)Nc1ccc(C#CC3=CCCCC3)cc12`, the z-score in [1] was 0.0719; in assay [2], 0.266; in assay [3], -3.89; in assay [4] it was -3.35; in assay [5], -4.57; in assay [6] it was -1.42. In addition, the z-score was 1.38 (inactive) in [7], -1.15 in assay [8], -1.2 in assay [9] and -1.48 (inactive) in assay [10].

For the compound `CCCCCN1CC=CC23O[C@@H]4/C=C\CCCOC(=O)C4[C@H]2C(=O)N(CCCCCO)[C@@H]3C1=O` (stereo not given in full), the z-score in assay [1] was 0.386; in [2], 1.96; in [3], -0.216; in assay [4], 0.281; in assay [5], 1.13; in assay [6], -0.116. Further, the z-score in assay [7] is 1.24 (inactive); in [8], -0.21; in [9], -0.235; in [10], 0.844 (inactive).

As to `CCOC(=O)C[C@H]1[C@H](OC(=O)c2cc3ccccc3oc2=O)[C@@H](NC(=O)Cc2ccc(OC)cc2)c2cc(OCCCO)ccc2N1C(=O)Cc1ccc(OC)cc1`, the z-score in assay [1] is 1.16; in [2], 1.68; in assay [3] it was 0.37; in [4], 0.789; in assay [5] it was 0.148; in assay [6], 0.164. In addition, the z-score in assay [7] was -0.3 (inactive); in assay [8], 0.301; in assay [9] it was -0.985; in [10], 0.551 (inactive).

With `C=CCN1C(=O)[C@]2(O[C@H](CCO)[C@@H]([Si](C)(C)c3ccc(OC)cc3)[C@@H]2C)c2cc(N3C(=O)c4ccccc4Oc4ccccc43)ccc21`, the z-score was -3.65 in [1]; 0.139 in assay [2]; -4.64 in assay [3]; -2.73 in assay [4]; -4.35 in assay [5]; -2.08 in assay [6]. Also, the z-score in [7] is -0.599 (inactive); in assay [8], -1.04; in assay [9], -2.15; in assay [10] it was -5.48 (inactive).
